# JMJD2A Tudor: JMJD2A Tudor domain (human) inhibition; 390,000 compounds, 4.4% hits; Potency, µM (highest dose often 114 µM), actives largely listed as inhibitors; AlphaScreen JMJD2A-Tudor / H3K4me3 peptide binding; note: nearly all actives have a fitted effect of over 50% in size
# G9a block: blocks human histone lysine methyltransferase G9a; Potency, µM (top dose mostly 102 µM), hits mostly inhibitors; 350,000 compounds, 8.8% hits; G9a H3K9 monomethylation, AlphaScreen, 2 h; AID 504332; note: nearly all actives have a fitted effect of over 75% in size
#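 G9a (20 nM) was preincubated 15 min with compound, then reacted 2 h at room temperature with 500 nM biotin-H3K9 peptide and 20 µM SAM. Monomethyl-H3K9 detected by AlphaScreen using anti-H3K9me1 antibody.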
# BAZ2B block: BAZ2B (human) inhibition; Q9UIF8; AlphaScreen BAZ2B-H3K14Ac peptide displacement; Potency, µM (series often up to 114 µM), most hits filed as inhibitors; 360,000 compounds, 4.4% hits; note: nearly all actives have a fitted effect of over 60% in size
#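 BAZ2B (50 nM) with biotin-H3(5-23)K14Ac peptide (50 nM) in PBS pH 7.4, 0.01% Tween-20, preformed 30 min, then compound 30 min at room temperature; top concentration 110uM. AlphaScreen streptavidin donor/nickel chelate acceptor beads (10 ug/mL final), 20 min dark, signal read.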
# Sfp PPTase inh: inhibitors of Bacillus subtilis Sfp phosphopantetheinyl transferase. Q9F4F7. Biochemical Sfp PPTase activity, qHTS. Potency, µM, hits mostly inhibitors. 310,000 compounds, 3.5% hits;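 note: the enzyme is Sfp with the accession as filed and its product quenches rhodamine fluorescence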
#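 Fluorescence-quenching assay: 15 nM Sfp-PPTase preincubated 15 min at room temperature with compound, then 5 uM rhodamine-CoA and 12.5 uM BHQ-2-labelled YbbR peptide added. Fluorescence (ex 525/em 598 nm) read at start and after 30 min; difference gives rate.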
# HP1b binding inh: HP1-beta chromodomain-methylated histone interaction inhibition; AlphaScreen HP1-beta / biotin-H3K9me3 peptide binding; AID 540317; 390,000 compounds, 0.56% hits; Potency, µM (series often up to 114 µM), hits mostly inhibitors; note: nearly all actives have a fitted effect of over 70% in size
#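 AlphaScreen: HP1-beta (50 nM) preformed 30 min with biotin-H3(1-18)K9me3 peptide (50 nM) in PBS pH 7.4, 0.01% Tween-20. Compound added for 30 min at RT, then streptavidin donor/nickel chelate acceptor beads (10 ug/mL) for 30 min.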
# Hits are given with their value; 0 = inactive; ? = inconclusive; - = not tested or not shown; ! = not confirmed by another sample; [ ] = remark or other dose. Sampled rows, rich in hits. Any-hit rate of the full collection: about 12%. Calls come from the whole dose curve; as a rule, active = well fitted curve in the direction sought with a large enough effect; inconclusive = small, poorly fitted or top-dose-only effect, or another doubt; inactive = no such curve, though single readings can be large; an effect the other way counts as inactive or inconclusive.
SMILES,JMJD2A Tudor,G9a block,BAZ2B block,Sfp PPTase inh,HP1b binding inh
Cc1ccc(Cn2c(=O)n(CCCCC(=O)NCc3ccc4c(c3)OCO4)c(=O)c3ccccc32)cc1,0,0,0,-,0
Cc1ccc(C(=O)Nc2nc(-c3ccccn3)cs2)cc1S(=O)(=O)N1CCOCC1,0,?,25µM,-,0
C[c-]1[c-](C)[c-](C)[c-](C)[c-]1C.[Fe].c1cc2nccc(N3CCCC3)[c-]2c1 (stereo not drawn),45µM,?,40µM,89µM!,18µM!
CN(Cc1nc2ccccc2c(=O)[nH]1)Cc1nc2ccsc2c(=O)[nH]1,79µM,0,40µM,0,0
CCCc1nc2c(=O)[nH]c3ccccc3c2o1,0,0[2.33 µM],0,0,0
CC(=O)N1c2ccccc2C(=O)C1N1CCN(c2cc(Cl)ccc2C)CC1 (stereo not drawn),0,7.9µM,?,-,0
COc1ccc(Br)cc1CN(C)C(=O)c1ccccc1SCC(=O)N1CCCC1,0,-,-,-,0
Cc1cccc(C(=O)NCC(=O)NC2CCN(Cc3ccccc3)CC2)c1,0,-,-,-,0
O=C(CBr)N1CCc2ccccc2C(c2ccccc2)C1 (stereo not drawn),0,32µM,0,32µM,0
CC1(C)CC(=O)c2sc(NS(=O)(=O)c3ccc(Cl)cc3)nc2C1,0,35µM,?,0,0
CCN1CCN(C2=NC(=O)/C(=C/c3ccc(C)o3)S2)CC1,0,31.6µM,?,15.8µM,0
Cc1ccccc1C(=O)OCC(=O)N(C)c1c(N)n(Cc2ccccc2)c(=O)[nH]c1=O,0,0[0.501 µM],0,-,0
Fc1ccccc1CSc1nnc(-c2cnccn2)n1Cc1ccco1,0,0,0,0,0
COCCn1c(=O)c(-c2cccc(C#N)c2)nc2cnc(Oc3ccc(OC)cc3)nc21,-,0[0.501 µM],-,0,-
O=C(Nc1ccc(Cl)cc1)c1cnn2c1NC(c1ccccc1)=CC2c1ccccc1 (stereo not drawn),?,10µM,0,-,0
O=C(Nc1ccccc1C(=O)OCc1cc(=O)n2nc(C3CC3)sc2n1)c1ccc(Cl)cc1,0,0[12.7 µM],0,-,0
O=C(NCc1n[nH]c(=S)n1-c1cccc(Cl)c1)c1ccc(S(=O)(=O)N2CCCCC2)cc1,0,3.2µM,0,0,0
COc1ccc(OC)c(S(=O)(=O)Nc2cccc(O)c2)c1,0,-,-,-,0
COc1cc2c(cc1OC)C(c1ccc(-c3ccc(Cl)c(Cl)c3)o1)=NCC2,18µM,14µM,?,20µM,?
Cc1ccccc1-n1c(-c2ccco2)n[nH]c1=S,3.2µM,7.1µM,0,0,0
COCC(=O)n1nc(-c2ccccc2)nc1NCc1ccc(N(C)C)cc1,35µM,0[12.7 µM],32µM,0,50µM
CCOc1ccc(CC(=O)NNC(=O)/C=C/C(=O)O)cc1,0,32µM,0,?,0
Cc1ccsc1CN(C)C(=O)CN1C(=O)NC2(CCCCC2C)C1=O (stereo not drawn),0,?,0,-,0
O=C(O)c1ccc(S(=O)(=O)Nc2ccc(O)c(Sc3nc4ccccc4s3)c2)cc1,89µM,-,?,0,0
COc1ccc(N2CCN(C(C)C(=O)N3CC(C)OC(C)C3)CC2)cc1 (stereo not drawn),0.89µM,45µM,56µM,?,?
SMILES,JMJD2A Tudor,G9a block,BAZ2B block,Sfp PPTase inh,HP1b binding inh
O=C1CN(C(=O)c2ccc(Br)o2)C(c2ccc(F)cc2)c2cc(F)ccc2N1 (stereo not drawn),?,?,0,0,0
Cc1nn(S(=O)(=O)c2cccc([N+](=O)[O-])c2)c(C)c1Br,0,?,?,0,0
CCc1ccc(NC(=O)CSc2nc(-c3cccc(OC)c3)nc3c2Cc2c(CO)cnc(C)c2O3)cc1,0,0,0,-,0
CCCN(CCC)C(=O)c1cc([N+](=O)[O-])cc2c1-c1ccc([N+](=O)[O-])cc1C2=C(C#N)C#N,?,44.7µM,?,50.1µM,0
O=c1c2cn[nH]c2nc(SCc2ccccc2F)n1-c1ccc(Br)cc1,?,0,?,0,0
Cc1cc([C@](C)(N)C(=O)O)ccc1P(=O)(O)O,-,-,-,0,-
Cc1cc(OCCOCCNCc2ccccc2)ccc1C(C)C,20µM,10µM,?,79µM,?
Cc1ccc(C(=O)/C=C/NNC(=O)c2ccccc2O)cc1,?,0,50.1µM,0,0
Cc1cc(=O)[nH]c(SCC(=O)Nc2nc3c(s2)CCCC3)n1,0,0,0,0,0
CCCCC/C=C\CC(O)/C=C/c1cccc(CC(O)CCCCO)n1 (stereo not drawn),-,17µM!,-,0,-
COc1ccc(-c2c3c(=O)n(C)c(=O)n(C)c3cn2Cc2ccccn2)cc1,0,?,50.1µM,?,0
CC(C)(C)C(=O)NCCc1nc2ccccc2n1CCCCOc1ccccc1,0,0,0,-,0
CCOC(=O)C1CCCN(C(=O)CN2C(=O)COc3ccc(C(C)(C)C)cc32)C1 (stereo not drawn),0,0,0,0,0
COC(=O)c1ccc(N2CCS(=O)(=O)CC2)cc1,0,0,0,0,0
O=C(CCCN1C(=O)c2ccccc2C1=O)NC1=NCCS1,32µM,0,0,0,0

# Screening data: PubChem, National Center for Advancing Translational Sciences (NCATS)
